Source: PubChem BioAssay AID1159580 (chemical genetic matrix, 2015)
Among all 5,500 compounds or so, about 2,000 (36%) were called active. Roughly 18% stayed inconclusive and do not appear here. Cut-off read from the data, not from the text of the source: active = normalized growth mostly below about 0.91 (no sharp cut-off); inconclusive = no clear call, values can overlap the other calls; inactive = mostly above about 0.92. The list shows a part of the results.

Assay: chemical genetic growth profiling, strain panel (AID 1159580);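 note: tested at 20 µM; growth read once vehicle control cultures reached saturation at 30 °C; 1 = growth at the plate median or of vehicle wells; lower values mean less growth of the strain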
Settings: growth OD
[1] = S. cerevisiae deletion strains, locus YAL013W, strain DEP1, active compounds read low
[2] = S. cerevisiae deletion strains, locus YBR229C, strain ROT2, active compounds read low
[3] = S. cerevisiae deletion strains, locus YDL101C, strain DUN1, active compounds read low
[4] = S. cerevisiae deletion strains, locus YEL061C, strain CIN8, active compounds read low
[5] = S. cerevisiae deletion strains, locus YGR078C, strain PAC10, active compounds read low
[6] = S. cerevisiae deletion strains, locus YHR030C, strain SLT2, active compounds read low
[7] = S. cerevisiae deletion strains, locus YJR043C, strain POL32, active compounds read low
[8] = S. cerevisiae deletion strains, locus YJR075W, strain HOC1, active compounds read low
[9] = S. cerevisiae deletion strains, locus YLR039C, strain RIC1, active compounds read low
[10] = S. cerevisiae deletion strains, locus YLR262C, strain YPT6, active compounds read low
[11] = S. cerevisiae deletion strains, locus YMR263W, strain SAP30, active compounds read low
[12] = S. cerevisiae deletion strains, locus YMR307W, strain GAS1, active compounds read low
[13] = S. cerevisiae deletion strains, locus YPL055C, strain LGE1, active compounds read low

Measured: normalized growth

COc1cc2c(cc1OC)C(=O)c1ccc(OC)c(OC)c1OCC(=O)C2
inactive: [1] 1.01 | S. cerevisiae deletion strains, locus YBR021W, strain FUR4, active compounds read low 1.08 | [2] 1.01 | S. cerevisiae deletion strains, locus YCL029C, strain bik1, active compounds read low 1.01 | S. cerevisiae deletion strains, locus YDL035C, strain GPR1, active compounds read low 1.05 | S. cerevisiae deletion strains, locus YDL074C, strain BRE1, active compounds read low 1.05 | [3] 0.993 | S. cerevisiae deletion strains, locus YDL185W, strain tfp1, active compounds read low 0.982 | S. cerevisiae deletion strains, locus YDL192W, strain arf1, active compounds read low 1.04 | S. cerevisiae deletion strains, locus YDR101C, strain arx1, active compounds read low 1.06 | S. cerevisiae deletion strains, locus YDR162C, strain NBP2, active compounds read low 1.04 | S. cerevisiae deletion strains, locus YDR318W, strain mcm21, active compounds read low 1.01 | S. cerevisiae deletion strains, locus YDR388W, active compounds read low 1.01 | S. cerevisiae deletion strains, locus YDR502C, strain sam2, active compounds read low 0.991 | [4] 1.01 | S. cerevisiae deletion strains, locus YER110C, active compounds read low 1.01 | S. cerevisiae deletion strains, locus YER155C, strain BEM2, active compounds read low 0.992 | S. cerevisiae deletion strains, locus YER167W, strain BCK2, active compounds read low 0.995 | S. cerevisiae deletion strains, locus YGL078C, strain dbp3, active compounds read low 0.963 | S. cerevisiae deletion strains, locus YGL086W, strain mad1, active compounds read low 1.02 | S. cerevisiae deletion strains, locus YGL248W, strain PDE1, active compounds read low 0.994 | [5] 1.02 | S. cerevisiae deletion strains, locus YGR135W, strain pre9, active compounds read low 0.968 | S. cerevisiae deletion strains, locus YGR252W, strain gcn5, active compounds read low 1.05 | [6] 1 | S. cerevisiae deletion strains, locus YHR079C, strain IRE1 (second series), active compounds read low 1 | S. cerevisiae deletion strains, locus YHR094C, strain hxt1, active compounds read low 0.991 | S. cerevisiae deletion strains, locus YHR129C, strain ARP1, active compounds read low 1 | S. cerevisiae deletion strains, locus YHR200W, strain rpn10, active compounds read low 1.02 | S. cerevisiae deletion strains, locus YIL066C, strain RNR3, active compounds read low 1.01 | S. cerevisiae deletion strains, locus YIL073C, strain SPO22, active compounds read low 0.954 | S. cerevisiae deletion strains, locus YIL125W, strain kgd1, active compounds read low 1.01 | S. cerevisiae deletion strains, locus YIR030C, strain dcg1, active compounds read low 1 | S. cerevisiae deletion strains, locus YJL095W, strain BCK1, active compounds read low 1.01 | S. cerevisiae deletion strains, locus YJL134W, strain LCB3, active compounds read low 1.01 | S. cerevisiae deletion strains, locus YJL168C, strain set2, active compounds read low 1 | S. cerevisiae deletion strains, locus YJL187C, strain SWE1 (second series), active compounds read low 1.01 | [7] 1.09 | [8] 0.997 | S. cerevisiae deletion strains, locus YKL009W, strain mrt4, active compounds read low 1.01 | S. cerevisiae deletion strains, locus YKL068W, active compounds read low 0.988 | S. cerevisiae deletion strains, locus YKL085W, strain MDH1 (second series), active compounds read low 0.962 | S. cerevisiae deletion strains, locus YKL085W, strain MDH1, active compounds read low 0.962 | S. cerevisiae deletion strains, locus YKR001C, strain vps1, active compounds read low 1 | [9] 1.03 | S. cerevisiae deletion strains, locus YLR058C, strain SHM2, active compounds read low 1.01 | S. cerevisiae deletion strains, locus YLR102C, strain apc9, active compounds read low 1.01 | [10] 1 | S. cerevisiae deletion strains, locus YLR268W, strain sec22, active compounds read low 1 | S. cerevisiae deletion strains, locus YLR330W, strain CHS5, active compounds read low 1 | S. cerevisiae deletion strains, locus YLR342W, strain FKS1 (second series), active compounds read low 1.13 | S. cerevisiae deletion strains, locus YLR371W, strain rom2, active compounds read low 0.984 | S. cerevisiae deletion strains, locus YLR418C, strain cdc73, active compounds read low 1.01 | S. cerevisiae deletion strains, locus YML016C, strain PPZ1, active compounds read low 1.01 | S. cerevisiae deletion strains, locus YML032C, strain rad52, active compounds read low 1.03 | S. cerevisiae deletion strains, locus YML124C, strain tub3, active compounds read low 0.983 | S. cerevisiae deletion strains, locus YMR078C, strain ctf18, active compounds read low 1 | S. cerevisiae deletion strains, locus YMR223W, strain ubp8, active compounds read low 1.01 | [11] 0.993 | [12] 1.2 | S. cerevisiae deletion strains, locus YNL067W, strain RPL9B, active compounds read low 0.976 | S. cerevisiae deletion strains, locus YNL233W, strain BNI4, active compounds read low 1.01 | S. cerevisiae deletion strains, locus YNL250W, strain rad50, active compounds read low 0.936 | S. cerevisiae deletion strains, locus YNL271C, strain bni1, active compounds read low 0.976 | S. cerevisiae deletion strains, locus YNL298W, strain CLA4, active compounds read low 1 | S. cerevisiae deletion strains, locus YNL307C, strain MCK1, active compounds read low 0.988 | S. cerevisiae deletion strains, locus YNR052C, strain pop2, active compounds read low 0.996 | S. cerevisiae deletion strains, locus YOL006C, strain TOP1, active compounds read low 1.27 | S. cerevisiae deletion strains, locus YOL012C, strain htz1 0.675 | S. cerevisiae deletion strains, locus YOL147C, strain pex11, active compounds read low 1.01 | S. cerevisiae deletion strains, locus YOR061W, strain CKA2, active compounds read low 1.02 | S. cerevisiae deletion strains, locus YOR069W, strain VPS5, active compounds read low 1 | S. cerevisiae deletion strains, locus YOR136W, strain idh2, active compounds read low 1 | S. cerevisiae deletion strains, locus YOR144C, strain elg1, active compounds read low 1 | S. cerevisiae deletion strains, locus YOR184W, strain ser1, active compounds read low 1.07 | S. cerevisiae deletion strains, locus YOR316C, strain cot1, active compounds read low 0.99 | [13] 1.09 | S. cerevisiae deletion strains, locus YPR119W, strain clb2, active compounds read low 0.977 | S. cerevisiae deletion strains, locus YPR141C, strain kar3, active compounds read low 0.972 | S. cerevisiae deletion strains, locus YPR163C, strain tif3, active compounds read low 0.999 | S. cerevisiae deletion strains, locus YPR167C, strain met16, active compounds read low 0.99 | S. cerevisiae deletion strains, strain wtn01, active compounds read low 1.04 | S. cerevisiae strains, strain wild type, active compounds read low 1.04

COc1ccc(/C=C2\CC/C(=C\c3ccc(OC)c(OC)c3)C2=O)cc1OC
inactive: [1] 0.988 | [2] 0.998 | S. cerevisiae deletion strains, locus YCL061C, strain MRC1, active compounds read low 0.996 | [3] 0.974 | S. cerevisiae deletion strains, locus YDL134C, strain PPH21, active compounds read low 1.02 | S. cerevisiae deletion strains, locus YDR150W, strain NUM1, active compounds read low 0.904 | [4] 0.986 | [5] 0.978 | S. cerevisiae deletion strains, locus YGR229C, strain SMI1, active compounds read low 1 | [6] 0.902 | S. cerevisiae deletion strains, locus YHR087W, strain rtc3, active compounds read low 0.977 | S. cerevisiae deletion strains, locus YJL187C, strain SWE1, active compounds read low 1.01 | [7] 0.966 | [8] 1.03 | [9] 0.936 | S. cerevisiae deletion strains, locus YLR058C, strain SHM2 (second series), active compounds read low 1.01 | S. cerevisiae deletion strains, locus YLR085C, strain ARP6, active compounds read low 0.989 | [10] 0.964 | S. cerevisiae deletion strains, locus YML094W, strain GIM5, active compounds read low 1.03 | S. cerevisiae deletion strains, locus YMR219W, strain ESC1, active compounds read low 0.995 | [11] 0.973 | [12] 0.817 | S. cerevisiae deletion strains, locus YNL128W, strain TEP1, active compounds read low 0.997 | S. cerevisiae deletion strains, locus YNL153C, strain GIM3, active compounds read low 0.989 | S. cerevisiae deletion strains, locus YNL298W, strain CLA4 (second series), active compounds read low 0.987 | S. cerevisiae deletion strains, locus YNL322C, strain KRE1, active compounds read low 0.999 | S. cerevisiae deletion strains, locus YNR030W, strain Alg12, active compounds read low 0.974 | [13] 0.907 | S. cerevisiae deletion strains, locus YPL241C, strain CIN2, active compounds read low 0.974 | S. cerevisiae deletion strains, locus YPR135W, strain CTF4, active compounds read low 0.919
